High-throughput results (PubChem)
KCC2 mod: KCC2 cotransporter modulators, thallium flux, primary screen, cell-based, HEK293 KCC2, FluoZin-2 fluorescence, MLSMR; Solute carrier family 12 member 5 (Homo sapiens), Q9H2X9; KCC2 cells, thallium flux FluoZin-2 fluorescence; B-score of Tl+ flux slope (higher = more flux/activation; lower = inhibition) at 10 µM; 190,000 compounds, 2.2% hits;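 active = thallium flux slope and its plate-corrected score both differing from the plate sample mean at a set confidence after two filtering rounds, in either direction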;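 also: slope of fluorescence scaled to starting intensity during 10 to 20 s after thallium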
Target sequence (Q9H2X9 whole entry, looked up): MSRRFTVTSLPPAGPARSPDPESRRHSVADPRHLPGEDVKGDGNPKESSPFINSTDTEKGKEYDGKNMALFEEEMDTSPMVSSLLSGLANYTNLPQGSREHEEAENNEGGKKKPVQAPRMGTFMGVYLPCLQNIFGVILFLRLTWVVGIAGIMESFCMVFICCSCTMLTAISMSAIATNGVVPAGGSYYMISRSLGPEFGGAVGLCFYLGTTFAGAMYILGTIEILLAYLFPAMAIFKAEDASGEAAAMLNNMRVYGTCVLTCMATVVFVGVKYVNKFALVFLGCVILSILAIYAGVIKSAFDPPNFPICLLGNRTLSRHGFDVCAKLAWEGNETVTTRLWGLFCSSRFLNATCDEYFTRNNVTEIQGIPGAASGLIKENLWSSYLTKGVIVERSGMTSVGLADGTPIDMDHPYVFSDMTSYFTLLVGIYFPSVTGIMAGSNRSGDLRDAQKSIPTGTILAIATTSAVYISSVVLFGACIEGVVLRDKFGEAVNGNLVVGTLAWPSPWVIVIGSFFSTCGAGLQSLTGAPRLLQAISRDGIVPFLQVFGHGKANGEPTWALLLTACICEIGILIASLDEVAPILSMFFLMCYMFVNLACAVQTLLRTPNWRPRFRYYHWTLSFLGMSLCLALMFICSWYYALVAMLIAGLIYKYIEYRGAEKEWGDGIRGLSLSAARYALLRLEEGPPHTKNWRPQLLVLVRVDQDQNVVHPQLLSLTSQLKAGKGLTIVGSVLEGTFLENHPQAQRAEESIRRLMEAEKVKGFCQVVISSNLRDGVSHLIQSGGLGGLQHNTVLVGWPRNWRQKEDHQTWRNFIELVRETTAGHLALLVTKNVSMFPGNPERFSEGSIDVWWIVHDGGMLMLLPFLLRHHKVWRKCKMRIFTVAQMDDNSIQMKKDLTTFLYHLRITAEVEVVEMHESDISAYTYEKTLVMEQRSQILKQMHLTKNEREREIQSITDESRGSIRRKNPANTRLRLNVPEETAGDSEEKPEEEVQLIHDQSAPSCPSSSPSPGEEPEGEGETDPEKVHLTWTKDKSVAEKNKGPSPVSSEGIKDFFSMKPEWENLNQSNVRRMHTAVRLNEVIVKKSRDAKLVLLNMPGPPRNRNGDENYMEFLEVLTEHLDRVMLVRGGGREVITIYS
PHOSPHO1 block: PubChem AID 1565 | Phosphoethanolamine/phosphocholine phosphatase (Homo sapiens), Q8TCT1 | 290,000 compounds, 1.1% hits | recombinant PHOSPHO1, absorbance phosphatase assay | inhibition, % at 13.3 µM; in the data active = inhibition above about 60%
Efflux pump mplx: inhibitors of Candida efflux pumps in yeast, primary screen, S. cerevisiae, Nile Red, multiplex; inhibition, % at 10 µM; S. cerevisiae Candida pump triplex; 330,000 compounds, 0.44% hits;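 active = plate passing quality check with inhibition over a set limit, or well fluorescence over plate mean plus 4 SD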;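 also: Nile Red retained in pooled yeast measured as flow cytometry median fluorescence; 0% = buffer negative control and 100% = Enniatin B positive control; higher means more Nile Red kept so more efflux inhibition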
Calb FLC: C. albicans growth inhibition with fluconazole, primary screen, CaCi-2 strain, Alamar Blue fluorescence | 300,000 compounds, 0.57% hits | growth inhibition, % (test concentration not listed) | C. albicans CaCi-2 (fluconazole-resistant clinical isolate) + fluconazole, 48 h;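 active = growth inhibition above about 58% in most replicates, limit read from the data, passing the limit was not always enough; inconclusive = exactly half the replicates above a set limit; inactive = most replicates below a set limit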;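 also: all wells also contain fluconazole at 8 µg/ml as a sub-toxic cotreatment; 0% = median of DMSO wells and 100% = median of geldanamycin control wells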
Cardio protect: cardioprotection against H2O2-induced cell death, primary screen, uHTS, H9c2 cells, ATPLite luminescence. protection from H2O2 cell death, % at 20 µM. 360,000 compounds, 0.63% hits. H9c2 cardiomyocytes, H2O2 injury protection, 2 h;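 active = compounds giving at least 50% protection of heart cells from peroxide-induced death in the single-dose screen, raw or plate-pattern-corrected value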;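 also: 0% = DMSO wells with peroxide and 100% = DMSO wells without peroxide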
KCC2 secondary: KCC2 modulators in sodium-free buffer, confirmation, cell-based, HEK293 KCC2, thallium flux, secondary assay; shares compounds with KCC2 mod; FluoZin2 fluorescence; active compounds read high; normalised thallium flux (F/F0 slope) at 10 µM; 3,700 compounds, 15% hits; AID 1713, 2009;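 active = thallium flux slope above the same plate's solvent-only control mean plus 3 SD; inconclusive = the two replicate wells disagree; inactive = no significant difference from solvent-only control wells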
KCC2 bumet counter: thallium flux persisting under bumetanide in KCC2 cells, confirmation, counter-screen for KCC2 modulator project, cell-based, HEK293 KCC2, FluoZin2, secondary assay 3; normalized thallium flux at 10 µM; HEK293-KCC2 + bumetanide/ouabain; active compounds read high; shares compounds with KCC2 mod; AID 1714, 2009; 3,700 compounds, 49% hits;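 active = thallium entry rate above the same plate's blocked-transporter control wells by more than 3 SD; inconclusive = the two repeat wells disagree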;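 also: raw slope of fluorescence over initial fluorescence between 10 and 20 s after thallium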
KCC2 secondary2: KCC2 modulators without ouabain present, confirmation, cell-based, HEK293 KCC2, thallium flux, FluoZin2, secondary assay 2 | shares compounds with KCC2 mod | thallium flux FluoZin2 fluorescence; actives lie on both sides; F/F0 rise rate, 10–20 s post-thallium | normalized thallium flux at 10 µM | 3,700 compounds, 23% hits | AID 1715, 2009;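 active = thallium flux slope more than 3 SD above or below the plate's solvent-only control mean, mostly below; inconclusive = the two repeat wells disagreed; inactive = no significant shift from solvent-only controls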;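 also: raw slope with 0.1% DMSO as baseline and bumetanide as block control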
HEK293 Tl flux: thallium flux modulation in parental HEK cells, confirmation, counter-screen for KCC2 modulator project, cell-based, counterscreen 1 | thallium flux rate (normalised fluorescence) at 10 µM | 3,700 compounds, 46% hits | shares compounds with KCC2 mod | HEK293 parental cells, thallium flux FluoZin2, ouabain; baseline-ratio fluorescence slope, 10–20 s after thallium;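 active = thallium flux rate significantly above the same plate's solvent-only control wells, beyond their mean plus 3 SD; inconclusive = the two replicate wells gave conflicting results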
KCC2 ouabain: KCC2 inhibitors and activators, ouabain retest, confirmation, HEK-KCC2 cells; HEK293-KCC2, thallium flux FluoZin2 fluorescence; bidirectional: low = inhibitor, high = activator; AID 1717, 2009; raw Tl+ flux slope (below DMSO = inhibition, above = activation) at 10 µM; shares compounds with KCC2 mod; 3,700 compounds, 48% hits;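 active = thallium flux slope beyond 3 SD from same-plate DMSO control mean in most replicates, usually higher, sometimes lower; inconclusive = repeat tests gave conflicting results; inactive = no significant difference from controls in most replicates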;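 also: slope of initial-normalized fluorescence between seconds 10 and 20 after thallium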
HEK293 Tl flux2: native HEK Tl+ uptake effects, second counter-screen – HEK cells, counterscreen 2, counter-screen for KCC2 modulator project, confirmation. shares compounds with KCC2 mod. thallium flux slope at 10 µM. HEK293 parental, thallium flux FluoZin-2 fluorescence slope. AID 1718, 2009. 3,700 compounds, 33% hits;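 active = thallium flux slope above the same plate's solvent-control mean plus 3 SD in both duplicate wells; inconclusive = duplicate wells that disagreed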;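 also: run without ouabain in cells lacking the KCC2 cotransporter; slope of fluorescence scaled to its starting value between 10 and 20 s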
Numbers without * were called inactive; u = inconclusive; x = not tested or not shown. Shown are actives, neighbours in structure and some others; about 3.3% of the full set was active somewhere.

SMILES	KCC2 mod	PHOSPHO1 block	Efflux pump mplx	Calb FLC	Cardio protect	KCC2 secondary	KCC2 bumet counter	KCC2 secondary2	HEK293 Tl flux	KCC2 ouabain	HEK293 Tl flux2
COc1ccc(CC(=O)Nc2ccc(S(=O)(=O)Nc3ncccn3)cc2)cc1OC	-0.077	25	0	0	7	x	x	x	x	x	x
O=C(O)c1ccc(N2CC3CC(C2)c2cccc(=O)n2C3)c(NC(=S)Nc2ccc(Cl)cc2Cl)c1 (centres undefined)	15*	39	0	1	-12	0.011	0.015*	0.035	u	u	0.013
CN(C)C(=O)CSc1n[nH]c(=O)n1CCc1ccccc1	x	19	0	1	-2	x	x	x	x	x	x
COCCCn1c(SC(C)C(=O)Nc2c(C)n(C)n(-c3ccccc3)c2=O)n[nH]c1=O (centres undefined)	x	x	x	x	-3	x	x	x	x	x	x
CC(SCc1ccc(C(=O)O)o1)c1ccc(C(=O)O)o1 (centres undefined)	x	24	0	-2	6	x	x	x	x	x	x
O=C(NC(=S)Nc1ccccc1N1CCCC1)c1cccs1	79*	16	0	-4	5	0.029*	0.14*	u	u	0.087*	0.037*
COc1cc(-c2cc(C(=O)NCc3ccc(S(N)(=O)=O)cc3)c3ccccc3n2)cc(OC)c1OC	x	15	0	-2	10	x	x	x	x	x	x
Cc1cccc(-c2cccc(NC(=O)C3CCCN(C(=O)c4csc(C)n4)C3)c2)c1 (centres undefined)	x	12	0	0	-1	x	x	x	x	x	x
Nc1c(C(=O)c2ccccc2)sc2snc(SCC(=O)c3ccccc3)c12	x	32	0	22	26	0.0084	0.0066	0.03	0.0072	0.019	0.01
Cn1c(=O)c2c(ncn2CCC(=O)N/N=C/c2cccnc2)n(C)c1=O	0.86	15	0	-2	-2	x	x	x	x	x	x
C/C(=C\C(=O)c1ccc(Cl)s1)N(C)C	3.8*	56	0	12	7	0.011	0.014*	0.036	u	u	0.011
Cc1ccc(CNC(=O)c2ccc(N3CCC4(CC3)CC(c3ccccc3)=NO4)c([N+](=O)[O-])c2)cc1	x	25	0	3	-14	x	x	x	x	x	x
COc1cccc(C(c2nnnn2CC2CCCO2)N2CCN(C(=O)c3ccco3)CC2)c1OC (centres undefined)	0.19	50	0	1	-4	x	x	x	x	x	x
O=c1[nH]c(-c2ccccn2)nc2sc(-c3ccccc3)cc12	4.4*	-5	x	-21	5	0.0097	0.018*	0.032	0.033*	u	0.015*
Cc1nc(SCC(=O)Nc2cc(C(N)=O)cc(C(N)=O)c2)c2c(C)c(C)sc2n1	38*	14	0	-4	2	u	0.042*	0.04	0.052*	0.045*	0.022*
COc1ccc(Br)cc1C1CC(=O)N2CN(Cc3ccccc3)CSC2=C1C#N (centres undefined)	-0.37	24	0	-2	-7	x	x	x	x	x	x
Cc1ccnc(N2CCN(C(=O)CSc3nc4ccccc4nc3N3CCC(C)CC3)CC2)c1	4.8*	-4	0	-1	0	0.0056	0.0087*	0.034	0.0094*	u	u
O=[N+]([O-])c1ccccc1NC1CCN(Cc2ccccc2)CC1	-2.4	19	0	-10	4	x	x	x	x	x	x
Cc1ccc(-n2cccc2/C=C2\C(=N)N3N=C(C(C)C)SC3=NC2=O)cc1	7.1*	28	1	u	-7	0.0068	0.037*	u	0.03*	0.031*	0.017*
N#Cc1nc(Cc2cccc3ccccc23)oc1NCC1CCCO1 (centres undefined)	x	-3	0	-17	-3	0.01	0.0064	u	0.0035	0.016*	0.011
O=C(NCc1ccc(F)cc1)C(c1ccco1)N(C(=O)c1csnn1)c1ccccc1 (centres undefined)	x	35	0	-9	1	x	x	x	x	x	x
COc1ccccc1CNc1cc(CSc2ccc(Cl)cc2)nc(C)n1	x	0	0	-1	-14	x	x	x	x	x	x
O=C(Nc1ccc(Cl)c(Cl)c1)Nc1ccccc1C(=O)O	-4.5*	15	0	-1	-9	0.014	u	0.024*	0.0065	0.013	0.0094
Cc1cc(C(=O)N2CCC2(C)C(=O)NS(=O)(=O)c2cccc(Cl)c2)nn1C (centres undefined)	x	x	x	x	-13	x	x	x	x	x	x
c1ccc(-c2cn(-c3ccccc3)c3[n+]2CCCS3)cc1	0.12	24	0	-12	-14	x	x	x	x	x	x
SMILES	KCC2 mod	PHOSPHO1 block	Efflux pump mplx	Calb FLC	Cardio protect	KCC2 secondary	KCC2 bumet counter	KCC2 secondary2	HEK293 Tl flux	KCC2 ouabain	HEK293 Tl flux2
CC(=O)c1cccc(NC(=S)NC(=O)c2ccc(C)cc2Cl)c1	21*	20	0	20	-16	0.0058	0.062*	u	0.019*	0.036*	0.019*
FC(F)(F)c1ccc(Cl)c(NC(=S)N/N=C/c2ccccc2C(F)(F)F)c1	4.9*	13	1	21	1	0.0073	0.014*	u	0.014*	u	0.013*
CCCCCCCCC(=O)NNC(=O)c1c(O)c2ccccc2n(CCC)c1=O	6.3*	-16	0	-3	2	0.007	0.012*	0.032	0.015*	0.023	u
O=C(CN(CCO)Cc1ccccc1)N1CCN(S(=O)(=O)c2ccccc2)CC1	x	x	x	x	0	x	x	x	x	x	x
Cc1cc(Cl)ccc1Oc1ccccc1C(=O)CC#N	-5.5*	-16	0	22	1	0.0064	0.0048	u	0.0065	u	0.0093
CCOC(=O)c1ccc(N2CN(C3CCCCC3)CNC2=S)cc1	-0.051	5	0	-7	-8	0.0073	0.0049	0.03	0.0085	0.019	0.012
COc1ccc(C2C(C#N)=C(C)NC3=C2C(=O)c2ccccc23)cc1 (centres undefined)	x	-51	0	-10	15	x	x	x	x	x	x
Cc1cc(C(=O)Nc2nc3c(s2)CCCC3)no1	4.4*	-25	0	11	-10	0.011	0.015*	0.034	0.0091*	0.024	u
